{
  "source": "PubChem BioAssay (NCI)",
  "note": "Where “and” joins values, the source holds several entries; their conditions need not be identical. Identical values can stand only once. This is part of a sample that, as a whole, favours compounds with a hit. Of some 83,000 tested, about 20% had one in any assay.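 Assay: single dose, 48 h. Readout: percent growth (0 = no net growth; negative = cell death). Active: <10.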 Calls of active or inactive are those of the source.",
  "data": [
    {"test_system": "MDA-MB-468 breast", "assay": "NCI-60 one-dose screen, 48 h (100 = growth as untreated, 0 = no growth, -100 = all killed)", "settings": "10 µM unless noted", "values": [
      {"smiles": "N#CCCCCCCCCCCC#N", "growth": "112% (inactive)"},
      {"smiles": "CCOC1=C(Cl)C(=O)C(OCC)=C(Cl)C1=O", "growth": "103% (inactive)"},
      {"smiles": "C=C(C=O)[C@@H]1CC[C@]2(C)[C@H](C(=O)C=C3[C@H]4C[C@](C)(C(=O)OC)CC[C@]4(C)CC[C@]32C)[C@@]1(C)CCC#N", "growth": "80.2% (inactive)"},
      {"smiles": "COc1ccc(/C=C/C(c2cc(OC)c(OC)c(OC)c2)n2cncn2)cc1O", "note": "(stereo not given)", "growth": "8.27% (active)"},
      {"smiles": "CCNCCNc1cc(-c2ccc(F)cc2)c(C#N)c2nc3ccccc3n12", "growth": "-8.31% (active)"},
      {"smiles": "O=Cc1c(O)c2ccccc2[nH]c1=O", "growth": "94.5% (inactive)"},
      {"smiles": "COc1ccc(-c2nn(-c3ccc(NC(=O)Nc4cc(C(F)(F)F)cc(C(F)(F)F)c4)cc3)cc2-c2ccncc2)cc1Cl", "growth": "-11.6% (active)"},
      {"smiles": "O=C(O)C1CSCN1", "note": "(stereo not given)", "growth": "114% (inactive) and 95.5% (inactive)"},
      {"smiles": "CCOc1cccc(C2CC(=O)Nc3cc4c(cc32)OCO4)c1", "note": "(stereo not given)", "growth": "34.2% (inactive)"},
      {"smiles": "C=C1C(=O)O[C@H]2[C@H]1CC/C(CNC(=O)c1cc3ccccc3[nH]1)=C\\CC[C@@]1(C)O[C@@H]21", "growth": "-61.7% (active)"},
      {"smiles": "CC1=NNC(=O)C1C", "note": "(stereo not given)", "growth": "95.8% (inactive)"},
      {"smiles": "NC(=S)NS(=O)(=O)c1ccc(N)cc1", "growth": "96.5% (inactive)"},
      {"smiles": "c1ccc(-c2nn[nH]n2)c(-c2ccc(CN3CCN(c4nsc5ccccc45)CC3)cc2)c1", "growth": "75.8% (inactive)"},
      {"smiles": "Nc1nsc(C(=O)c2ccc(O)cc2)n1", "growth": "105% (inactive)"},
      {"smiles": "CC(C)CCc1nc2ccc(NCc3ccc(OCCN4CCC(C)CC4)cc3)cc2[nH]1", "growth": "65.6% (inactive)"},
      {"smiles": "CCC(C)(C)c1ccc(OCCCCCCN2CCN(c3ccc(C)c(Cl)c3)CC2)cc1", "growth": "47.1% (inactive)"},
      {"smiles": "CCNc1ccc(-c2nc3ccccc3n3cccc23)cc1", "growth": "2.19% (active)"},
      {"smiles": "CC(=O)N1N=C(c2ccc(C)cc2)CC1c1ccc(Oc2ccc(Br)cc2)cc1", "note": "(stereo not given)", "growth": "75% (inactive)"},
      {"smiles": "Nc1c(C(=O)Nc2ccccc2)sc2nc3c(cc12)CN(Cc1ccccc1)CC3", "growth": "76.2% (inactive)"},
      {"smiles": "COc1ccccc1S(=O)Nc1ccccc1", "note": "(stereo not given)", "growth": "97.2% (inactive)"},
      {"smiles": "COc1ccc([C@@H]2C(=O)N(c3cc(OC)c(OC)c(OC)c3)[C@H]2c2ccc(OC)c(O)c2)cc1", "growth": "-4.45% (active)"},
      {"smiles": "Cc1ccc(NCN2C(=O)c3ccccc3C2=O)c(C)n1", "growth": "98.5% (inactive)"},
      {"smiles": "C=C1C(=O)O[C@H]2[C@H]1CC/C(COC(=O)/C=C\\C(=O)NCc1ccc(Cn3c(=O)sn(CCCC)c3=O)cc1)=C\\CC[C@@]1(C)O[C@@H]21", "growth": "-70.9% (active)"},
      {"smiles": "CCOC(=O)/C=C1\\S/C(=N\\Nc2cc(=O)[nH]c3ccc(OC)cc23)N(c2ccccc2)C1=O", "growth": "101% (inactive)"},
      {"smiles": "COc1ccc2c(N)ncc(C#Cc3cc(C(=O)Nc4ccc(CN5CCN(C)CC5)c(C(F)(F)F)c4)cnc3C)c2c1", "growth": "46.7% (inactive)"},
      {"smiles": "CCN1CCCC(Nc2cc(C)nc(/N=C(/N)Nc3ccc(Cl)c(Cl)c3)n2)C1", "note": "(stereo not given)", "growth": "-83.3% (active)"},
      {"smiles": "CCN1CCN(C(=O)[C@]23CCC(C)(C)C[C@H]2C2=CC[C@@H]4[C@@]5(C)CC/C(=N/O)C(C)(C)[C@@H]5CC[C@@]4(C)[C@]2(C)CC3)CC1", "growth": "47% (inactive)"},
      {"smiles": "Cc1ccc(-n2c(/C=C3\\C(=O)Nc4ccccc43)ccc2CO)cc1", "growth": "45.1% (inactive)"},
      {"smiles": "CCN1C(=O)N(CC)C2C1NN=c1s/c(=C\\c3cccc([N+](=O)[O-])c3)c(=O)n12", "note": "(stereo not given)", "growth": "3.95% (active)"},
      {"smiles": "Cc1cc(C)c(/C=C2\\C(=O)Nc3ccc(NC(=O)CCCCCCC(=O)NO)cc32)[nH]1", "growth": "13% (inactive)"},
      {"smiles": "Cc1ccc(S(=O)(=O)Nc2ccc(-c3cc(-c4cccc(F)c4)c(C#N)c(N)n3)cc2)cc1", "growth": "-14.9% (active)"},
      {"smiles": "COc1cccc(/C=C/C(=O)c2c(C)nc3ccccc3c2/C=C/c2ccccc2)c1OC", "growth": "43.3% (inactive)"},
      {"smiles": "Cc1[nH]c(C(=O)Nc2ccc(C(=O)N3CCNCC3)cc2OC(C)C)c(Cl)c1Cl", "growth": "64.8% (inactive)"},
      {"smiles": "CCOC(=O)C1(Cc2ccccc2)CCN(Cc2cccc(OC)c2O)CC1", "growth": "-9.39% (active)"},
      {"smiles": "NCc1cn2cc(Cl)sc2n1", "growth": "101% (inactive)"},
      {"smiles": "Nc1ccc2c(c1)Cc1cc(N)c(Cl)cc1-2", "growth": "80.4% (inactive)"},
      {"smiles": "C=C[C@@H]1CCC/C=C/[C@@H]2C[C@H](O)C[C@H]2[C@H](O)/C=C/C(=O)O1", "growth": "-46.6% (active)"},
      {"smiles": "COc1ccc(C2OC(N)=C(O)C2=O)cc1OC", "note": "(stereo not given)", "growth": "109% (inactive)"},
      {"smiles": "CC(=O)Nc1ccc2c(c1)C(=O)c1cccc(C(=O)O)c1-2", "growth": "90.9% (inactive)"},
      {"smiles": "CC1(C)CC(=O)C2=C(C1)N(c1ccc(OC(F)(F)F)cc1)C(N)=C(C#N)C2c1ccc(Br)cc1F", "note": "(stereo not given)", "growth": "55.7% (inactive)"}
    ]}
  ]
}
